Laboratory results published in PubChem BioAssay (EPA / NIEHS).
Inconclusive results are not listed. Active and inactive are the calls of the source. How the source made its calls: active means hit-call score of the fitted dose curve at least 0.9, where 1 is the maximum; inconclusive means response in the unintended direction; inactive means score below 0.9. Peptide text beside a SMILES is read from it.

Biological target: Peroxisome proliferator-activated receptor gamma (Homo sapiens) (UniProt P37231)
Assay: OT_PPARg_PPARgSRC1_0480: Odyssey Thera (OT) 8-hour Protein-Complementation Assay for Peroxisome Proliferator-activated Receptor Gamma / SRC-1 Co-activator (AID 2283387);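 further: nuclear to cytoplasmic split Venus YFP fluorescence ratio reporting PPARg SRC-1 interaction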
How it was run: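 Split-YFP (IFP1/IFP2) PPARg/SRC-1 reporter, HEK293T, 37 °C, 5% CO2; 8 h compound; formaldehyde fix + Draq5; high-content imaging, N/C ratio, ≥350 cells/image, positive direction vs DMSO.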

Sequence of Peroxisome proliferator-activated receptor gamma (Homo sapiens) (P37231 whole entry, looked up): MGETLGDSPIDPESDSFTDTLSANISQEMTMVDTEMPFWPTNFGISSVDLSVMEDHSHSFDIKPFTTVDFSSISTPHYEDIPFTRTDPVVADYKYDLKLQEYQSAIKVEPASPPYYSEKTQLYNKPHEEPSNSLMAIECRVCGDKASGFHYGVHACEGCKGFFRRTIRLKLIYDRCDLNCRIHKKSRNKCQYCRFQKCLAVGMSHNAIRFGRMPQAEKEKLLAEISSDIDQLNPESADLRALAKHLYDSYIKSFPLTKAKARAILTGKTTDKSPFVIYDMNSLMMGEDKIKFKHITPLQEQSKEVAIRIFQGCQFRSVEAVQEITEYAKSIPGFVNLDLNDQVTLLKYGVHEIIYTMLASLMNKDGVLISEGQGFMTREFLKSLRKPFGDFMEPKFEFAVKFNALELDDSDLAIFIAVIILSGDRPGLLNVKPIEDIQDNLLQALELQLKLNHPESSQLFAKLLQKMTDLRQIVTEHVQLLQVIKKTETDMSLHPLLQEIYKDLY

SMILES | outcome | AC50
C=C1C[C@H]2[C@@H]3C=C(C)C4=CC(=O)CC[C@]4(C)[C@H]3CC[C@]2(C)[C@@]1(OC(C)=O)C(C)=O | inactive | 
COC(=O)[C@H](Cc1ccccc1)NC(=O)[C@@H](N)CC(=O)O (H-Asp-Phe-OMe) | inactive | 
Cc1c(C(=O)c2c[nH]n(C)c2=O)ccc(S(C)(=O)=O)c1C1=NOCC1 | inactive | 
C[Si](C)(C)N[Si](C)(C)C | inactive | 
COC(=O)c1ccccc1C | inactive | 
CC(C)c1ccc(O)c(C(C)C)c1 | inactive | 
O=C(O)C1CCC(C(=O)O)CC1 (stereo not given) | inactive | 
CC(=O)OC1CCCCC1C(C)(C)C (stereo not given) | inactive | 
CCCCC/C=C\C/C=C\CCCCCCCC(=O)O |  | 12.7 µM (active)
CC(=O)OCc1ccccc1 | inactive | 
C=C[Si](OCCOC)(OCCOC)OCCOC | inactive | 
CCCCCCCCCCCCCC(=O)OC(C)C | inactive | 
CC(=O)OC(C)c1ccccc1 (stereo not given) | inactive | 
CCCCNC(=S)NCCCC | inactive | 
N#Cc1ccc(C2CCCc3cncn32)cc1 (stereo not given) | inactive | 
O=C(O)CCC(=O)O | inactive | 
CCCCOCCOC(=O)COc1ccc(Cl)cc1Cl | inactive | 
Nc1ccc(C(=O)O)cc1 | inactive | 
CC(C)(C)N | inactive | 
O=C(OCCc1ccccc1)c1ccccc1 | inactive | 
CC(CCC(=O)O)(c1ccc(O)cc1)c1ccc(O)cc1 | inactive | 
CC1=CCC2CC1C2(C)C (stereo not given) | inactive | 
C1CNCCN1 | inactive | 
c1ccc(Nc2cccc3ccccc23)cc1 | inactive | 
CCCCCCCCCCCCCCCCCCOS(=O)(=O)O | inactive | 
C[Si]1(C)O[Si](C)(C)O[Si](C)(C)O[Si](C)(C)O[Si](C)(C)O1 | inactive | 
CC(C)COC(=O)CC(C(=O)OCC(C)C)S(=O)(=O)O (stereo not given) | inactive | 
CCC1COC(=O)O1 (stereo not given) | inactive | 
CCCCNS(=O)(=O)c1ccccc1 | inactive | 
CCCCCCCCCC[N+](C)(CCCCCCCCCC)CCC[Si](OC)(OC)OC | inactive | 

Biological target: Peroxisome proliferator-activated receptor gamma (Homo sapiens) (UniProt P37231)
Assay: OT_PPARg_PPARgSRC1_1440: Odyssey Thera (OT) 24-hour Protein-Complementation Assay for Peroxisome Proliferator-activated Receptor Gamma/ SRC-1 Co-activator (AID 2283388);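 further: nuclear to cytoplasmic ratio of reconstituted Venus YFP fluorescence in fixed imaged cells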
How it was run: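 Readout: nuclear-to-cytoplasmic 488 nm fluorescence ratio, ≥350 cells per image, 8 images per well, after 24 h compound exposure of HEK293T expressing PPARg/SRC-1 split-YFP fusions. Activity fitted in positive direction against DMSO.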

SMILES | outcome
C=C1C[C@H]2[C@@H]3C=C(C)C4=CC(=O)CC[C@]4(C)[C@H]3CC[C@]2(C)[C@@]1(OC(C)=O)C(C)=O | inactive
COC(=O)[C@H](Cc1ccccc1)NC(=O)[C@@H](N)CC(=O)O (H-Asp-Phe-OMe) | inactive
Cc1c(C(=O)c2c[nH]n(C)c2=O)ccc(S(C)(=O)=O)c1C1=NOCC1 | inactive
C[Si](C)(C)N[Si](C)(C)C | inactive
COC(=O)c1ccccc1C | inactive
CC(C)c1ccc(O)c(C(C)C)c1 | inactive
O=C(O)C1CCC(C(=O)O)CC1 (stereo not given) | inactive
CC(=O)OC1CCCCC1C(C)(C)C (stereo not given) | inactive
CCCCC/C=C\C/C=C\CCCCCCCC(=O)O | inactive
CC(=O)OCc1ccccc1 | inactive
C=C[Si](OCCOC)(OCCOC)OCCOC | inactive
CCCCCCCCCCCCCC(=O)OC(C)C | inactive
CC(=O)OC(C)c1ccccc1 (stereo not given) | inactive
CCCCNC(=S)NCCCC | inactive
N#Cc1ccc(C2CCCc3cncn32)cc1 (stereo not given) | inactive
O=C(O)CCC(=O)O | inactive
CCCCOCCOC(=O)COc1ccc(Cl)cc1Cl | inactive
Nc1ccc(C(=O)O)cc1 | inactive
CC(C)(C)N | inactive
O=C(OCCc1ccccc1)c1ccccc1 | inactive
CC(CCC(=O)O)(c1ccc(O)cc1)c1ccc(O)cc1 | inactive
CC1=CCC2CC1C2(C)C (stereo not given) | inactive
C1CNCCN1 | inactive
c1ccc(Nc2cccc3ccccc23)cc1 | inactive
CCCCCCCCCCCCCCCCCCOS(=O)(=O)O | inactive
C[Si]1(C)O[Si](C)(C)O[Si](C)(C)O[Si](C)(C)O[Si](C)(C)O1 | inactive
CC(C)COC(=O)CC(C(=O)OCC(C)C)S(=O)(=O)O (stereo not given) | inactive
CCC1COC(=O)O1 (stereo not given) | inactive
CCCCNS(=O)(=O)c1ccccc1 | inactive
CCCCCCCCCC[N+](C)(CCCCCCCCCC)CCC[Si](OC)(OC)OC | inactive
